High-throughput results (PubChem BioAssay)
Shown are actives, neighbours in structure and some others; about 10% of the full set was active somewhere.
HCT116 PTEN-null: growth suppressors of cells with PTEN tumor suppressor deletion; HCT116 PTEN-null viability, CellTiter-Glo, 60 h; hits give low values; AID 827; hit rate 1.2% among 140,000; viability, % at 10 µM;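 active means viability at or below a set limit, 4 SD under the median of all tested compounds, cut at about 3.7% in these data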;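 further: PTEN knockout HCT116 line with beta catenin targeted HCT116 as companion control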
INS promoter inh: TRM-6 insulin promoter activity inhibition | TRM-6 cells (human fetal islet line), insulin promoter-eGFP reporter, imaging; reporter expression induced with tamoxifen | hit rate 0.9% among 130,000 | inhibition, % at 2 µM | AID 1273;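 active means inhibition above the mean plus 3 SD, with well images judged a real hit on visual review, cut at about 60% in these data, passing the limit was not always enough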
ROMK mod: human ROMK K+ channel modulation, primary screen; AID 1918; Tet-inducible ROMK, thallium flux fluorescence; actives lie on both sides; B-score at 10 µM; hit rate 2% among 130,000; P48048;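 active means signal ratio slope over the read window, or its plate-corrected B-score, at least 3 SD from the plate mean, either direction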;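 further: B-score of the F/F0 ratio slope over 7 to 12 s after thallium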
Target sequence (P48048 whole entry, looked up): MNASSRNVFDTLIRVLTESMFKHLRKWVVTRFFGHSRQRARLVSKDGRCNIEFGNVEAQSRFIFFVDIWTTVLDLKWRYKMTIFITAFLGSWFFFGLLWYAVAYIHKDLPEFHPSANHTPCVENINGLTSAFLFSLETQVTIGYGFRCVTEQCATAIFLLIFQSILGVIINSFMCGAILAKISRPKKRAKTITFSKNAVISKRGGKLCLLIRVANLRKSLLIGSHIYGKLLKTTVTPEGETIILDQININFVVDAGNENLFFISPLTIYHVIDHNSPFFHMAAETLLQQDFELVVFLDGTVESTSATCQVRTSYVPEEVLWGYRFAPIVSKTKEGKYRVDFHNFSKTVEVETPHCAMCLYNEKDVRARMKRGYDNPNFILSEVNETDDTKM
HCT116 bCat-KO: beta-catenin-lacking colon tumor cell growth suppression; hit rate 1.5% among 140,000; viability, % at 10 µM; HCT116 beta-catenin knockout viability, CellTiter-Glo, 60 h; hits give low values;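 active means viability at or under a set limit, the compound median less 4 SD, cut at about 6% in these data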;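 further: 0% = Hyamine 1622 control at 20 µM and 100% = untreated cell control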
p97 inhibitor: inhibitors of human p97 ATPase; hit rate 0.42% among 220,000; AID 1481; inhibition, % at 8 µM; P55072; recombinant p97 ATPase, Kinase-Glo ATP luminescence, 3 h; in the data active means inhibition above about 15%;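 further: 0% = DMSO vehicle and 100% = wells lacking enzyme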
L major viab: reduces viability of Leishmania major promastigotes; resazurin fluorescence viability; AID 1063; hit rate 9% among 200,000; inhibition, % at 10 µM; in the data active means inhibition above about 50%;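 further: promastigotes grown with compound for 44 hours at 28 °C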
Starred values were filed as active, the others as inactive; nt = not tested or not shown.

SMILES | HCT116 PTEN-null | INS promoter inh | ROMK mod | HCT116 bCat-KO | p97 inhibitor | L major viab
COC(=O)c1ccc(CNC(=O)c2ccc(COc3ccccc3)cc2)cc1 | 98 | 37 | -0.025 | 104 | 0 | 69*
Cc1nn(-c2ccccn2)c2nc(-c3cccs3)cc(C(=O)N3CCOCC3)c12 | 80 | 15 | nt | 98 | 5 | 84*
O=S(=O)(c1ccc(S(=O)(=O)N2CCCC2)cc1)N1CCCCCC1 | 99 | nt | nt | 95 | 4 | 1
O=C1COc2ccc(N3C(=O)c4ccccc4C3=O)cc2N1 | nt | nt | 0.17 | nt | 4 | -3
CNC(=S)N1N=C(c2ccc(C)cc2)CC1c1ccc(Br)cc1 (stereo unspecified) | 54 | 27 | -0.19 | 41 | -3 | 100*
COc1ccc(-c2nc[nH]c2[N+](=O)[O-])cc1 | nt | nt | 0.0017 | nt | 2 | -3
C1=CC2CC1CC2CN1CCN(c2ccccc2)CC1 (stereo unspecified) | 85 | nt | nt | 80 | 4 | 85*
CC12CCC(C(=O)N/N=C/c3ccc(O)cc3)(OC1=O)C2(C)C (stereo unspecified) | nt | nt | nt | nt | -1 | nt
Cc1ccc(CNc2nc(N)c([N+](=O)[O-])c(NCc3ccccc3)n2)cc1 | 95 | -6 | 0.21 | 97 | -3 | 70*
CCc1ccccc1NC(=O)CN(C)C(=O)CSc1nnc(Nc2cccc(C)c2C)s1 | 86 | -29 | 0.22 | 88 | 1 | -4
COc1cccc(CNc2ccc(C(=O)O)cc2)c1OCc1ccccc1 | nt | nt | -0.58 | nt | 1 | -8
Cc1cccc(CN2CCN(C(=O)c3ccccc3F)CC2)c1 | 95 | 39 | 6.2* | 90 | -2 | -6
Cc1cc([N+](=O)[O-])ccc1-c1ccc(/C=N/NC(=O)Cc2ccccc2)o1 | 62 | -13 | nt | 68 | 0 | 9
CC(C)OC(=O)c1ccc(NC(=O)c2ccco2)cc1 | 87 | 10 | -0.92 | 84 | 3 | 56*
Cc1ccc[n+](C(C)C(=O)c2ccc(-c3ccccc3)cc2)c1 (stereo unspecified) | 17 | 15 | 0.63 | 16 | 2 | 98*
O=C(Nc1ccccc1)C1=C[C@@H](c2csc3ccccc23)C[C@@H](OCc2ccc(CO)cc2)O1 | nt | nt | nt | nt | 2 | 58*
CCOc1cc(Br)c(C(=O)O)cc1OCC | 86 | 11 | nt | 102 | 0 | -3
N#CC1=C(SCc2ccccc2)NC(=O)CC1c1ccc(O)cc1 (stereo unspecified) | 90 | -388 | -0.35 | 88 | -2 | 28
OCCN(CCO)CC(O)COc1ccc(C23CC4CC(CC(C4)C2)C3)cc1 (stereo unspecified) | 6 | 21 | 0.75 | 12 | -3 | 100*
O=C(Nc1nc(-c2cccs2)c(-c2ccccc2)s1)c1ccco1 | 49 | nt | -0.37 | 44 | 0 | 20
CCN(CC)S(=O)(=O)c1cc(NC(=O)c2cc(-c3ccccn3)nc3ccccc23)ccc1C | nt | nt | 2.1 | nt | 0 | 53*
CCc1cccc2c(C(=O)COC(=O)c3nn(C)c(=O)c4ccccc34)c[nH]c12 | 91 | 28 | -1.7 | 101 | 1 | -1
Cc1cccc2cc(CN(Cc3cccnc3)C(=O)c3ccccc3F)c(Cl)nc12 | 71 | -23 | nt | 83 | -2 | 97*
CC(C)=CCN1CCN(Cc2nc(-c3ccc(F)cc3)cs2)CC1CCO (stereo unspecified) | nt | nt | nt | nt | -6 | nt
O=C1/C(=C\c2cccnc2)SC(=S)N1C1CCS(=O)(=O)C1 (stereo unspecified) | 83 | -121 | nt | 81 | -1 | 73*
SMILES | HCT116 PTEN-null | INS promoter inh | ROMK mod | HCT116 bCat-KO | p97 inhibitor | L major viab
COc1ccc(NC(=S)NC2CCCCCC2)c(OC)c1 | 83 | 22 | nt | 81 | -6 | 77*
Cc1cc(C(=O)NNC(=O)NC(C)C)no1 | nt | nt | -0.67 | nt | 3 | nt
Nc1c(C(=O)NCc2ccc3c(c2)OCO3)c2nc3ccccc3nc2n1CCCN1CCOCC1 | 1.4* | nt | 0.6 | 1.4* | -8 | 63*
O=C(NCCO)Nc1ccc2nc(-c3ccco3)c(-c3ccco3)nc2c1 | nt | nt | nt | nt | 44* | 8
O=C(NCCC1=CCCCC1)c1coc(=O)c(Br)c1 | 1.0* | 2 | nt | 1.1* | -4 | -4
O=C(CNC1CCCC1)Nc1ccc(N2CCCCCC2)cc1 | nt | nt | 0.24 | nt | -5 | 85*
CCCCCC1CC(CC(=O)Nc2ccc([N+](=O)[O-])cc2)C(=O)O1 (stereo unspecified) | 88 | 0 | -0.48 | 88 | 6 | 1
CC(=O)N=Cc1c(C)c(C#N)c(=O)n(C)c1O | nt | nt | 0.51 | nt | 3 | -5
Fc1ccc(Nc2c3c(nc4ccccc24)CCC3)cc1 | nt | nt | -0.092 | nt | 4 | 72*
COc1cccc(OCCn2ccnc2)c1 | 98 | -252 | 0.98 | 88 | 1 | -2
CC(C)CNC(=S)NC1CC2CCC(C1)N2Cc1ccccc1 (stereo unspecified) | 90 | 17 | nt | 91 | -2 | 88*
COc1cccc(/C=C2\CCc3ccccc3C2=O)c1 | nt | nt | nt | nt | -1 | nt
O=C(CCC1CCCC1)N[C@@H](Cc1ccc(O)cc1)C(=O)O | nt | nt | nt | nt | 5 | 2
COc1cc(OC)cc(C(=O)N[C@H](C(=O)OCC(=O)Nc2ccc(F)c(F)c2F)C(C)C)c1 | nt | nt | 0.9 | nt | -2 | 2
CSc1ccc(C(=O)C2CCCN(Cc3cccn3-c3cccnc3)C2)cc1 (stereo unspecified) | nt | nt | -0.64 | nt | 0 | 85*
S=C(Nc1cccc2ccccc12)NC1CCCCC1 | nt | -72 | -0.63 | nt | 3 | 99*
CC(C(=O)Nc1ccc(S(=O)(=O)N2CCOCC2)cc1)N1C(=O)C2CC=CCC2C1=O (stereo unspecified) | nt | nt | 0.26 | nt | -7 | -6
O=c1[nH]c2ccccc2[n+]([O-])c1-c1ccccc1 | nt | 33 | -0.14 | nt | 7 | -4
CN1c2ccccc2C(C)(C)C12C=Cc1cc(O)ccc1O2 (stereo unspecified) | 24 | -73 | nt | 42 | 1 | 99*
CN(Cc1ccccc1)C(=O)c1ccc([N+](=O)[O-])o1 | 35 | nt | 0.25 | 48 | -4 | 86*
NCCCCCc1nnc(SCc2ccc(Cl)cc2Cl)o1 | 95 | 43 | nt | 105 | -1 | 100*
Cc1c(C#N)c(N=CN(C)C)c(C(=O)c2ccc(Br)cc2)n1-c1ccc(Cl)cc1 | 55 | -19 | -0.24 | 62 | 3 | 100*
Cc1cc2oc(=O)cc(Cn3ncc(Cl)c(Cl)c3=O)c2cc1Cl | nt | nt | -2.6 | nt | 4 | 100*
O=C(c1cc([N+](=O)[O-])cc([N+](=O)[O-])c1)N1CCCc2ccccc21 | nt | nt | -0.72 | nt | -6 | 79*
Cc1ccccc1-n1c(SCC(=O)N(C)C2CCS(=O)(=O)C2)nnc1-c1ccncc1 (stereo unspecified) | nt | -25 | 0.57 | nt | 5 | -6
SMILES | HCT116 PTEN-null | INS promoter inh | ROMK mod | HCT116 bCat-KO | p97 inhibitor | L major viab
C/C=C/c1ccc(OCCOc2ccc(C=O)cc2)c(OC)c1 | 95 | -34 | nt | 102 | -5 | 82*
COc1ccc(NC(=S)N(CCCN2CCCCCC2)Cc2cccs2)cc1 | nt | -7 | -1.4 | nt | -3 | 97*
CCOc1c(Br)cc(CNC2CCCCCCC2)cc1OC | nt | nt | -1.1 | nt | -5 | 60*
C=CCn1c(=O)c2c3c(sc2n2c(Nc4ccc(C(=O)OCC)cc4)nnc12)CCCC3 | 78 | 14 | 0.17 | 85 | 12 | 94*
COC(=O)c1ccc(CSc2n[nH]c(-c3ccccc3)n2)o1 | nt | -53 | 0.78 | nt | 3 | -1
O=C(Nc1cccc(-c2nc3ncccc3o2)c1)c1ccccc1 | nt | -40 | 2.4 | nt | 3 | 100*
O=C(/C=C/c1ccco1)NC(=S)Nc1cc(-c2nc3ccccc3s2)ccc1Cl | 1.6* | nt | nt | 2.6* | 5 | -4
Cc1ccc(S(=O)(=O)N(C)C)cc1NC(=O)CCc1ccccc1 | nt | nt | nt | nt | 1 | nt
